Measurements taken from publication PMC4336329 (PLoS ONE, 2015).
Screen size: about 310,000 compounds; about 14,000 (4.5%) showed an effect of 50% or more. Effects have a minus sign here. For the sample, strong results were picked, then their nearest neighbours and some compounds at random.

Molecular target: human ether-à-go-go-related gene (hERG) potassium channel (human, UniProt Q12809)
Assay: primary screen, population patch clamp on CHO cells stably expressing hERG; higher = less effect of the substance
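Further: peak tail current of the secondary pulse compared with the same well before compound.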

human ether-à-go-go-related gene (hERG) potassium channel, sequence (Q12809 whole entry, looked up): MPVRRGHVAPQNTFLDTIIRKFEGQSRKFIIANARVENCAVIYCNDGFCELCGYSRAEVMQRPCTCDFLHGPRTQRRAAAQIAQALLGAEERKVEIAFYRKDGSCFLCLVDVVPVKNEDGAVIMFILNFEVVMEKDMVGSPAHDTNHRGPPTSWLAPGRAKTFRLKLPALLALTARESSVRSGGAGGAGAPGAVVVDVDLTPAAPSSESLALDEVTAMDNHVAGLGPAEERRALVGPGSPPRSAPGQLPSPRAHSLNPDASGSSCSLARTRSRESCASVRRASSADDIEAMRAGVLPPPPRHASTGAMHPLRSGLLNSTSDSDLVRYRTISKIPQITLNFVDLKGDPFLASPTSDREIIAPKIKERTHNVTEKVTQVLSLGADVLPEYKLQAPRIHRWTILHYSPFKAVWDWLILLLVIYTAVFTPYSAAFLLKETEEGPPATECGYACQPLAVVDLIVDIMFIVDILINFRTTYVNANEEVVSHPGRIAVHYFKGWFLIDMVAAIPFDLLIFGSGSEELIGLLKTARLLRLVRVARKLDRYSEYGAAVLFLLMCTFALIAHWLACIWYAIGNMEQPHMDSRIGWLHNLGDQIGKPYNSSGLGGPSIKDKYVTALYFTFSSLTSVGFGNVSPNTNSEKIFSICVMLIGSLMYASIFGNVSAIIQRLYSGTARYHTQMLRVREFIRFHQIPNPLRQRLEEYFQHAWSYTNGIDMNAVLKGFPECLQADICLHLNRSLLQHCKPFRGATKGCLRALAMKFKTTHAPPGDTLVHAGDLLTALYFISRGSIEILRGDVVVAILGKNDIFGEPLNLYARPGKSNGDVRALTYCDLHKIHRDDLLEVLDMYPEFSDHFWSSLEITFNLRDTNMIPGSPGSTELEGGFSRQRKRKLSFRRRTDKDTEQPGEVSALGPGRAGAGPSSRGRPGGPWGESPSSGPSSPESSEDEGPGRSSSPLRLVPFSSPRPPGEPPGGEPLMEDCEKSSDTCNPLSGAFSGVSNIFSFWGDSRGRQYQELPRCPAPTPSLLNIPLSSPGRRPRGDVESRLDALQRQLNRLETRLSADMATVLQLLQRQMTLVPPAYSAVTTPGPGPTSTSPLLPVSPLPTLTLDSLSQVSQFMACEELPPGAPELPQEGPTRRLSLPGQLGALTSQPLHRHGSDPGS

| Structure (SMILES) | hERG current change (%, negative = inhibition) at 10uM [%] |
| --- | --- |
| CCOc1ccc(C(=O)NC(=S)NCc2cccnc2)cc1[N+](=O)[O-] | -2.86 |
| CCc1ccc(OCC(=O)Nc2cc(S(=O)(=O)CC)ccc2O)cc1 | -0.287 |
| NC(=O)CSc1nnc(-c2ccc(S(=O)(=O)N3CCCCC3)cc2)n1-c1ccccc1 | -14.2 |
| CCC(=O)NCCn1c(C)cc2ccccc21 | -0.267 |
| C/C=C(/C)C(=O)Nc1cccc(C2=NOC3(C2)C[C@@H](C(N)=O)N(C(=O)CCCCC)C3)c1 (some centres unmarked) | -40.1 |
| Cc1ccc(Cl)c(OC(=O)c2nn(C(C)C)c(=O)c3ccccc23)c1 | -2.19 |
| O=C(NCC1CCN(Cc2ccc(F)cc2)CC1)C1CCCN(c2ncnc3c2nc2n3CCCCC2)C1 (centres unmarked) | -39.6 |
| CSCC(C)N1CCC(CO)(CCCc2ccccc2)CC1 (centres unmarked) | -55.7 |
| Cc1c(-c2cc(C(=O)O)no2)cnn1C | 32.4 |
| Cc1ccc(C)c(OC2=NS(=O)(=O)c3ccccc32)c1 | 23.2 |
| O=C1CCc2cc(S(=O)(=O)NC3CCCCC3)ccc2N1 | -19.3 |
| CCOC(=O)c1sc(=NC(=O)c2ccc(OC(C)C)cc2)n(C)c1C | 10.8 |
| CC1(C)c2[nH]c3ccccc3c2C[C@H]2C(=O)N(N)CC(=O)N21.Cl | 19 |
| CCNc1c(NS(=O)(=O)c2ccc(OC)cc2)c(=O)oc2ccccc12 | -24.3 |
| Cn1c(=O)n(CC(=O)N2CCN(c3nnc(-c4ccccc4)c4ccccc34)CC2)c2ccccc21 | -56 |
| CCc1ccc2oc(C(=O)NCC(c3ccc(OC)cc3)N3CCCCC3)c(C)c2c1 (centres unmarked) | -3.57 |
| O=C(c1cccnc1)N1c2ccccc2Sc2ccccc21 | -18.1 |
| COc1cc(OC)c(/C=N/n2c(C3CCCCC3)n[nH]c2=S)c(OC)c1 | 22.6 |
| O=C(Nc1c(C(=O)N2CCN(c3ccccn3)CC2)oc2ccccc12)c1cccc([N+](=O)[O-])c1 | -48.8 |
| COc1ccc(NC(=O)c2cccnc2Sc2ccccc2)c(OC)c1 | 7.52 |
| COc1cc(C=O)ccc1OS(=O)(=O)c1ccccc1[N+](=O)[O-] | 4.1 |

| Structure (SMILES) | hERG current change (%, negative = inhibition) at 10uM [%] |
| --- | --- |
| COc1ccc(N2CCN(CC(=O)Nc3cc(C)on3)CC2)cc1.O=C(O)C(=O)O | 0.616 |
| COCCCNC(=O)[C@H](CSCc1ccccc1)N1Cc2ccccc2C1=O | -14.5 |
| CC1CCN(S(=O)(=O)c2ccc(NC(=O)CSc3ncccc3C(=O)O)cc2)CC1 | 7.31 |
| Cl.Nc1c2c(nc3ccccc13)CCCC2.O | -42.3 |
| Cc1cccc(OCCCC(=O)Nc2ccc(S(=O)(=O)N3CCCC3)cc2)c1 | -21.3 |
| CCOc1ccc(NC(=O)CN(C)C(=O)c2ccc(N3CCCCCC3)c([N+](=O)[O-])c2)cc1OCC | 3.4 |
| CC(C)C[C@H](NC(=O)C1CC(=O)N(c2ccc3c(c2)OCO3)C1)C(=O)NC1CCCC1 (some centres unmarked) | -0.704 |
| N#CCCN(Cc1ccccc1)S(=O)(=O)c1cccs1 | -16.5 |
| COCCCn1c(SCC(=O)NCc2ccccc2)nc2ccccc2c1=O | -48.6 |
| COc1cc(OC)cc(C(=O)/C=C2\Sc3ccccc3N2C)c1 | 9.82 |
| O=C1OCCC1Sc1nc2ccccc2c(=O)n1Cc1ccc(F)cc1 (centres unmarked) | -75.5 |
| CC(C)c1cc(-c2cc(-c3ccccc3)on2)nc(NC2CCCC2)n1 | 6.4 |
| CCN1CCN(c2nc3c(c(=O)n(C)c(=O)n3C)n2CCSc2ncccn2)CC1 | 3.51 |
| O=C1CC(N2CCN(c3ccc(O)cc3)CC2)C(=O)N1Cc1cccs1 (centres unmarked) | -7.15 |
| COc1ccc(CCNC(=O)/C(=C/c2cccnc2)NC(=O)c2ccccc2)cc1OC | -3.35 |
| COc1ccc2c(c1)CC/C2=N\NC(=O)c1ccccc1 | -3.69 |
| O=C(NCc1ccco1)/C(=C/C=C\c1ccccc1)NC(=O)c1ccc(Br)o1 | -59.6 |
| C=C(C)CSc1nc2c(c(=O)[nH]c(=O)n2C)n1Cc1ccccc1 | -12.3 |
| CN(C(=O)CN1C(=O)C2C3CC(C(Br)C3Br)C2C1=O)C1CCCCC1 (centres unmarked) | -8.93 |
| CCOC(=O)c1c(-c2ccc(-c3ccccc3)cc2)csc1NC(=O)CCN1CCOCC1 | 13.8 |
| CCN1/C(=C/C(C)=C/c2sc3ccccc3[n+]2CC)Sc2ccccc21.[I-] | -78.8 |

| Structure (SMILES) | hERG current change (%, negative = inhibition) at 10uM [%] |
| --- | --- |
| O=C(Nc1cccc(Oc2ccc3c(c2)C(=O)NC3=O)c1)c1ccco1 | -21.8 |
| O=C(COC(=O)/C=C/c1ccc(Cl)cc1)NCCN1C(=O)CSC1=O | -21.2 |
| COc1cc(CN2CCN(C(=O)CC(C)C)CC2)cc(OC)c1O.O=C(O)C(=O)O | -0.00662 |
| CCOC(=O)c1c(-c2ccc(OC)cc2)oc2cc(Br)c(O)cc12 | 10.4 |
| [O-]c1ccccc1-[n+]1c(-c2ccccc2)cc(-c2ccccc2)cc1-c1ccccc1 | -71.1 |
| N#C/C(=C(/O)COC(=O)c1cccnc1Cl)c1nc2ccccc2[nH]1 | 25.6 |
| O=C(NC1CCCC1)C(c1cccnc1)N(CCc1ccccc1)C(=O)c1ccco1 (centres unmarked) | -69 |
| N#Cc1ccc(OCC(=O)OCC(=O)Nc2cc(C(F)(F)F)ccc2N2CCOCC2)cc1 | -57.7 |
| CCN(c1ccccc1)S(=O)(=O)c1cccc(C(=O)N(C)CCOc2ccccc2)c1 | -3.95 |
| Cc1ccc(-c2nn(-c3cccc(F)c3)cc2CN(Cc2nccn2C)C(C)C)o1 | -21.4 |
| CCCc1noc2c1/C(=N\O)CC(CC(C)SCC)C2 (centres unmarked) | -11.1 |
| CC(=O)Nc1ccc(NC(=O)COC(=O)c2ccccc2SCC(=O)N2CCCC2)cc1 | 5.48 |
| COCCNc1c2c(nc3ccccc13)CCC2.Cl | -58.5 |
| CN1C(=O)CSC1=NCC12CC3CC(CC(C3)C1)C2 | -19.6 |
| Nc1ccc(C#Cc2c(-c3ccsc3)oc3ccc(N4CCOCC4)cc23)cc1 | 5.98 |
| CCN(CC(=O)NCc1ccc(Cl)cc1)C(=O)/C=C/c1ccc(C#N)cc1 | -62 |
| CC(=O)c1ccc(NS(=O)(=O)c2cccc(C)c2)cc1 | -1.86 |
| C=CCNC(=S)N/N=C(\C)c1cccnc1 | 0.787 |
| O=C(NNc1ncccc1-n1cccc1)c1ccc(Cl)cc1 | -15.4 |
| CSc1nc2ccccc2c(=O)n1Cc1ccc(F)cc1 | 15.4 |
| O=C(NCC(c1ccco1)N1CCc2ccccc21)c1ccc([N+](=O)[O-])cc1 (centres unmarked) | -18.3 |

| Structure (SMILES) | hERG current change (%, negative = inhibition) at 10uM [%] |
| --- | --- |
| CCC(C)(C)n1nnnc1C(c1cccnc1)N1CCN(c2cccc(C(F)(F)F)c2)CC1 (centres unmarked) | -41 |
| CN1CCN(CCNC(=O)Nc2ccc(Cl)cc2)CC1 | -0.17 |
| COc1ccc(CN2CCN(Cc3cccc(OC)c3)C(CCO)C2)cc1 (centres unmarked) | -45.8 |
| COc1ccc(S(=O)(=O)N2CCOCC2)cc1NC(=O)CSc1ccccc1 | -53.9 |
| Fc1ccc(/C=N/Nc2nccnc2Cl)cc1 | 9.05 |
| CCN(CC)CCCNC(=O)C1CCC(=O)N(c2ccc(OC)cc2)C1c1ccc(F)cc1 (centres unmarked) | 1.14 |
| CN1CCN(c2ccc([N+](=O)[O-])cc2C(=O)c2ccccc2)CC1 | -54.2 |
| O=C(Nc1ccc(F)c(Cl)c1)C1CCCN(c2cnccn2)C1 (centres unmarked) | -24.9 |
| COc1ccccc1S(=O)Cc1ccc(C(=O)NCCc2ccc(Cl)cc2)o1 (centres unmarked) | -65.4 |
| CCn1cc(C(=O)NCC2CCCO2)c(=O)c2cc(S(=O)(=O)N3CCCCCC3)ccc21 (centres unmarked) | -51.3 |
| CCOC(=O)CC(NS(=O)(=O)c1ccc2[nH]cc(C(=O)O)c(=O)c2c1)c1ccc(OCC)c(OC)c1 (centres unmarked) | -1.02 |
| CCOC(=O)C1(CCc2ccccc2)CCN(C(=O)[C@@H]2C[C@@H](C)NC(=S)N2)CC1 | 6.08 |
| O=c1[nH]cccc1-c1nc2cc(Cl)ccc2n1Cc1ccccc1 | -12 |
| O=C(c1ccco1)N1CCN(c2c([N+](=O)[O-])nn(-c3cccc(Cl)c3)[n+]2[O-])CC1 | -38.1 |
| COc1cc2c(cc1OC)C(C)N(C(=O)C(NC(=O)c1ccccc1)C(C)C)CC2 (centres unmarked) | 7.1 |
| CCN(CC)CCN(Cc1cc2ccc(C)cc2[nH]c1=O)C(=O)NC1CCCCC1 | -73.1 |
| O=C1CCN(Cc2ccc(Br)cc2)CCN1[C@H](CO)Cc1ccccc1 | -10.4 |
| CCOC(=O)N1CCC(=NNc2ccc(S(N)(=O)=O)cc2[N+](=O)[O-])CC1 | -11.8 |
| Cl.Cn1cccc1CNCCc1ccccc1 | -1.74 |
| COC(=O)c1ccc(CN2CCCC(CO)(Cc3ccccc3F)C2)cc1 (centres unmarked) | -32.7 |
